Sampled rows, rich in hits. Any-hit rate of the full collection: about 4.7%.
TRHR ag: activates the human TRH receptor; TRHR cells, calcium flux fluo-8, FDSS agonist mode; activation, % at 2 µM; 0.18% of 360,000 active; AID 493084; note: 0% is about no effect
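Read-out: compound-evoked intracellular calcium rise in TRHR cells, fluo-8 dye, kinetic FDSS fluorescence at 1 s/cycle following a 10-cycle baseline. Cells cultured overnight before dye loading (30 min–1.5 h, RT).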
D1 potentiator: enhances dopamine response at the human D1 receptor; P21728; HEK293 TREx D1 cells, calcium flux, dopamine EC20 potentiation; potentiation, % at 10 µM; 0.036% of 360,000 active; in the data active = potentiation above about 30%; note: 0% is about no effect
Target sequence (P21728 whole entry, looked up): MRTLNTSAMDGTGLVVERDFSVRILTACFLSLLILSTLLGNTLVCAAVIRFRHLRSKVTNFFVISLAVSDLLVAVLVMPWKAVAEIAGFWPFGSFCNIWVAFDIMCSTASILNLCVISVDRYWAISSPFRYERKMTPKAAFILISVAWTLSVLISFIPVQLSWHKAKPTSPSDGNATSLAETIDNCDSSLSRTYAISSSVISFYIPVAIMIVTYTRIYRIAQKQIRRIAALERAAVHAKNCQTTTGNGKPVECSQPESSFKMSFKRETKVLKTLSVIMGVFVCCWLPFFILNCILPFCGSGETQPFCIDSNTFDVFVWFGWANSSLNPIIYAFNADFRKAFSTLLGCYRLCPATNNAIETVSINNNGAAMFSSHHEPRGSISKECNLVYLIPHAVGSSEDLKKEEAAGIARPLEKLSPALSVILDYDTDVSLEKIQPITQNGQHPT
D1 antag: human D1 dopamine receptor antagonism; P21728; HEK293 TREx D1 cells, calcium flux, dopamine EC80; active compounds read low; activity change, negative = inhibition, % at 10 µM; 3.2% of 360,000 active; in the data active = activity change below about -30%; note: % is set by controls: 0 for no effect and ±100 for the full control effect
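Tetracycline-induced HEK293 Trex D1 cells, force-coupled to calcium, dye-loaded; compounds added and read 180 s, then EC80 dopamine added and calcium flux tracked kinetically another 180 s.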
D1 ag: activates the human D1 dopamine receptor; 1% of 360,000 active; activation, % at 2 µM; HEK293 T-REx D1 cells, calcium flux, agonist mode; P21728; note: 0% is about no effect
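Agonism was scored from calcium flux recorded over 180 s (1 read/s) after pintool compound addition, following a 10-cycle baseline. Cells were inducible force-coupled HEK293 TREx D1, plated overnight at 30 C and loaded with no-wash calcium dye.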
TRHR enhancer: allosterically enhances the human TRH receptor; AID 493056; 0.66% of 360,000 active; TRHR cells, fluo-8 calcium fluorescence, EC20 TRH enhancement; enhancement, % at 2 µM; P34981; in the data active = enhancement above about 30%; note: 0% is about no effect
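TRHR-expressing cells loaded with fluo-8 calcium dye were read kinetically (ex 480/em 530) during compound addition, then stimulated with an EC20 of TRH (10 nM final). Enhancement of the Gq-mediated intracellular calcium response was scored.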
Active calls of the source: *; ! = not active in a repeat. Cut-off read from the data, not from the text of the source, unless noted: active = activation above about 30%; inactive = the rest.

Screening Cc1ccccc1OCCOC(=O)c1ccc(S(=O)(=O)N2CCCC2)cc1 returned TRHR ag 2, D1 potentiator -1, D1 antag -31*, D1 ag 13 and TRHR enhancer -12.
Screening S=c1[nH]nc(-c2ccncc2)n1/N=C/c1cn(-c2ccccc2)nc1-c1ccccc1 returned TRHR ag 0, D1 potentiator 0, D1 antag -6, D1 ag 5 and TRHR enhancer 30*.
Screening COc1ccc(CC(=O)Nc2cc(Cl)ccc2O)cc1 returned TRHR ag -2, D1 potentiator -4, D1 antag -35*, D1 ag 16 and TRHR enhancer 8.
Cc1ccc(/C=N/N2CCCCC2)o1 was read as TRHR ag 0, D1 potentiator -1, D1 antag 6, D1 ag 3 and TRHR enhancer 1.
`COc1ccc(CCNC(=O)c2ccc3c(c2)N(Cc2ccccc2F)C(=O)c2ccccc2S3=O)cc1OC` (configuration not stated) gave TRHR ag 0, D1 potentiator 2, D1 antag 8, D1 ag 1 and TRHR enhancer 10.
Screening Cc1sc2ncnc(N/N=C/c3ccc(O)cc3)c2c1C returned TRHR ag 1, D1 potentiator -6, D1 antag -86*, D1 ag 1 and TRHR enhancer 1.
`COc1ccc(/C=N/n2c(-c3cc(C)[nH]n3)n[nH]c2=S)cc1` gave TRHR ag -1, D1 potentiator 4, D1 antag -1, D1 ag 2 and TRHR enhancer 1.
CCCS(=O)(=O)Nc1cc2c(cc1NCc1ccccc1)n(C)c(=O)n2C was read as TRHR ag 0, D1 potentiator 2, D1 antag -5, D1 ag 0 and TRHR enhancer 6.
For O=C(OCCN1C(=O)c2cccc3c(N4CCOCC4)ccc(c23)C1=O)c1ccc(Cl)cc1Cl the results were TRHR ag 71*, D1 potentiator -10, D1 antag -37*, D1 ag 165* and TRHR enhancer 6.
Screening Fc1ccc(NC(=S)N2CCCN(c3ccc(C(F)(F)F)cn3)CC2)c(F)c1 returned TRHR ag 1, D1 potentiator -7, D1 antag -54*, D1 ag 17 and TRHR enhancer 2.
`CCC(Sc1nc2nccnc2c(=O)n1Cc1ccc(C)cc1)C(=O)NC1CCCCC1` (configuration not stated) gave TRHR ag 0, D1 potentiator -4, D1 antag -5, D1 ag 0 and TRHR enhancer -3.
Screening CCc1nc(-c2ccccc2)cc(=O)[nH]1 returned TRHR ag 0, D1 potentiator -1, D1 antag 38, D1 ag -1 and TRHR enhancer -5.
`Cc1ccc(S(=O)(=O)N2CCN(C(=O)c3ccc(OCc4c(C)noc4C)cc3)CC2)cc1` gave TRHR ag 0, D1 potentiator -5, D1 antag -1, D1 ag 2 and TRHR enhancer 1.
COc1ccccc1CNC(=O)CSc1ncc2c(n1)-c1ccc(Cl)cc1N(Cc1ccccc1)S2(=O)=O was read as TRHR ag -1, D1 potentiator -2, D1 antag 1, D1 ag 0 and TRHR enhancer 0.
Screening O=C(Cn1nc(N2CCN(c3ccccc3)CC2)ccc1=O)NCc1ccccc1F returned TRHR ag 0, D1 potentiator -3, D1 antag -37*, D1 ag 0 and TRHR enhancer -3.
CC(C)(C)c1ccc(-c2nc(C#N)c(NCCCn3ccnc3)o2)cc1 was read as TRHR ag 0, D1 potentiator -5, D1 antag -5, D1 ag 36* and TRHR enhancer 3.
`Cn1c(-c2c(N)n(CCCc3ccccc3)c3nc4ccccc4nc23)nc2ccccc21` gave TRHR ag -1, D1 potentiator -5, D1 antag 3, D1 ag 52* and TRHR enhancer 0.
